Test results as given in PubChem BioAssay (Tox21).
Several values for one entry are separate records, joined by “and”; a condition that tells them apart may be missing. Equal values may be shown once. Records with an inconclusive call do not appear. A call without a number means that no potency is given here. Where a structure was tested more than once in an assay, its records may differ in their call. Activity calls are given as the source filed them. Unless noted, the call rests on the fitted dose curve.

Key:
[1] = Nuclear factor erythroid 2-related factor 2/antioxidant responsive element (Nrf2/ARE) small molecule agonists: qHTS cell viability counter screen in human keratinocytes (AID 1919968; active means well fitted curve in the direction sought with a large enough effect in the repeat runs; an effect the other way counts as inactive or inconclusive; further: nearly all actives have a fitted effect of over 55% in size; further: potency means the concentration at half of the fitted maximal effect)
Procedure, shortened: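 Viability counter-screen: KeratinoSens reporter cells, DMSO-delivered compounds, 23 h at 37 C, CellTiter-Fluor fluorescence.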

[2] = Nuclear factor erythroid 2-related factor 2/antioxidant responsive element (Nrf2/ARE) small molecule agonists: luciferase reporter gene qHTS assay in human keratinocytes (AID 1919969); further: nearly all actives have a fitted effect of over 35% in size; further: potency means the concentration at half of the fitted maximal effect
[3] = molecular target: Gonadotropin-releasing hormone receptor (Homo sapiens) (UniProt P30968); assay: Human gonadotropin-releasing hormone receptor (GnRHR) small molecule agonists, calcium flux assay in GnRHR-HEK293 cells (AID 1920063); further: nearly all actives have a fitted effect of over 35% in size
Gonadotropin-releasing hormone receptor (Homo sapiens), sequence (P30968 whole entry, looked up): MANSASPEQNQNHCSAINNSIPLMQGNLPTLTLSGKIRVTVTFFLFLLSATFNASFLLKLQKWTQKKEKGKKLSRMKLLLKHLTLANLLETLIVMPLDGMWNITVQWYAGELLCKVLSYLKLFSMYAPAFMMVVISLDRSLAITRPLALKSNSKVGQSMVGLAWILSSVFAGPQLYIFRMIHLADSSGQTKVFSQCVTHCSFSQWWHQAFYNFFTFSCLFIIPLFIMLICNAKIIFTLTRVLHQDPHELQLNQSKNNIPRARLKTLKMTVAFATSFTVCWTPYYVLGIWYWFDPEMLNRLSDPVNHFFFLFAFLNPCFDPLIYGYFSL
Procedure, shortened: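 Tox21-format agonist screen using human GnRHR-expressing HEK293 cells and a fluorescent calcium dye; kinetic 3-min fluorescence reading after compound addition, 15-point concentration series run in triplicate.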

[4] = molecular target: KiSS-1 receptor (Homo sapiens) (UniProt Q969F8); assay: Human kisspeptin (KISS1R) small molecule agonists, calcium flux assay in KISS1R-HEK293 cells (AID 1920064; active means well fitted curve in the direction sought with a large enough effect in the repeat runs; an effect the other way counts as inactive or inconclusive)
KiSS-1 receptor (Homo sapiens), sequence (Q969F8 whole entry, looked up): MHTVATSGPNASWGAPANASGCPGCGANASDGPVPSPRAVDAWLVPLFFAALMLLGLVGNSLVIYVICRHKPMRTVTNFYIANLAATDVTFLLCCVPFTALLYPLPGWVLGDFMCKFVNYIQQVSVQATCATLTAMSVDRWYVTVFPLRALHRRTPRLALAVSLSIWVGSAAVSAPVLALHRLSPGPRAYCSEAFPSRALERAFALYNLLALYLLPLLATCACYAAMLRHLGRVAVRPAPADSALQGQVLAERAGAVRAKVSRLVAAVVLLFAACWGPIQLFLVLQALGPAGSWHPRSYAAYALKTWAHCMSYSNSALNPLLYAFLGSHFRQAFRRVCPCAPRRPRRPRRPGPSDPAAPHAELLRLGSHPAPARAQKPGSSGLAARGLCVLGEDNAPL
Procedure, shortened: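 Intracellular calcium mobilization in KISS1R-HEK293 cells was recorded by fluorescence (Ex/Em 480/540) for 3 min following compound addition to cells pre-loaded 1 h with calcium dye.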

[5] = G protein-coupled receptor (GPCR) small molecule agonists, calcium flux assay: HEK293 wild type cell line counter screen (AID 1920065)
Procedure, shortened: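 In this agonist-mode screen, ATP is the positive control and DMSO the vehicle. Cells grow 18 h before a 1 h dye incubation at 37 C; signal is taken at Ex/Em 480/540 over 3 min.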

[6] = p53 small molecule agonists, cell-based qHTS assay with human liver microsomes (AID 1963577)
Procedure, shortened: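 p53RE-bla reporter cells were pre-incubated 5 h at 37 C, then treated with compounds plus human liver microsomes (0.5 mg/mL final) and NADPH (0.5 mg/mL final) for 16 h at 37 C. Beta-lactamase activity was read by LiveBLAzer fluorescence after 2 h at room temperature.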

[7] = p53 small molecule agonists, cell-based qHTS assay with rat liver microsomes: qHTS cell viability counter screen (AID 1963580); further: nearly all actives have a fitted effect of over 45% in size
Procedure, shortened: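 p53RE-bla HCT-116 cells were exposed 16 h at 37 C to compounds with rat liver microsomes (0.5 mg/mL) and NADPH (0.5 mg/mL). Viability was measured in the same wells as ATP content by CellTiter-Glo luminescence.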

[8] = molecular target: 5-hydroxytryptamine receptor 2A (Homo sapiens) (UniProt P28223); assay: 5-hydroxytryptamine receptor 2A (HTR2A) small molecule antagonists, cell-based qHTS assay (AID 1963586); further: nearly all actives have a fitted effect of over 45% in size; further: potency means the concentration at half of the fitted maximal effect
5-hydroxytryptamine receptor 2A (Homo sapiens), sequence (P28223 whole entry, looked up): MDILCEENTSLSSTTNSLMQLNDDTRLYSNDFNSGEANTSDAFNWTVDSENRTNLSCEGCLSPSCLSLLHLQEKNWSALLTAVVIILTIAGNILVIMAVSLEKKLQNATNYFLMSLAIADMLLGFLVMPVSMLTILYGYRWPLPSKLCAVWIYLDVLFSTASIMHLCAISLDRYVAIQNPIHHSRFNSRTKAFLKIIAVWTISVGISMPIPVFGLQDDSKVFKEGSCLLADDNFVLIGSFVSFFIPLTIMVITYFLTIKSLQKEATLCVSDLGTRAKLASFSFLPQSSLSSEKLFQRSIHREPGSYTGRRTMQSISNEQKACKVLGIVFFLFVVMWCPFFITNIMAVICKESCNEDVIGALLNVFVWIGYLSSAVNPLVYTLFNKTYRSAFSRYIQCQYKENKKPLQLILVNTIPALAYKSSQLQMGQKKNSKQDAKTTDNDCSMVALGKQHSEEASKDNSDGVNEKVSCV
Procedure, shortened: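 Antagonist-mode intracellular calcium assay: DOI (4 nM) added after 5 min compound pre-incubation at room temperature to dye-loaded HTR2A-CHO cells. Fluorescence followed for 3 min, sampled every second.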

[9] = molecular target: 5-hydroxytryptamine receptor 2A (Homo sapiens) (UniProt P28223); assay: 5-hydroxytryptamine receptor 2A (HTR2A) small molecule agonists, cell-based qHTS assay (AID 1963587); further: nearly all actives have a fitted effect of over 30% in size
Procedure, shortened: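 CHO cells stably expressing human HTR2A, plated 18 h, loaded with calcium dye 1 h at 37 C. Agonist mode: compounds added and intracellular calcium fluorescence recorded kinetically for 2 min at 1 sec intervals.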

[10] = molecular target: Muscarinic acetylcholine receptor M1 (Homo sapiens) (UniProt P11229); assay: Cholinergic receptor muscarinic 1 (CHRM1) small molecule antagonists, cell-based qHTS assay (AID 1963588); further: nearly all actives have a fitted effect of over 40% in size
Muscarinic acetylcholine receptor M1 (Homo sapiens), sequence (P11229 whole entry, looked up): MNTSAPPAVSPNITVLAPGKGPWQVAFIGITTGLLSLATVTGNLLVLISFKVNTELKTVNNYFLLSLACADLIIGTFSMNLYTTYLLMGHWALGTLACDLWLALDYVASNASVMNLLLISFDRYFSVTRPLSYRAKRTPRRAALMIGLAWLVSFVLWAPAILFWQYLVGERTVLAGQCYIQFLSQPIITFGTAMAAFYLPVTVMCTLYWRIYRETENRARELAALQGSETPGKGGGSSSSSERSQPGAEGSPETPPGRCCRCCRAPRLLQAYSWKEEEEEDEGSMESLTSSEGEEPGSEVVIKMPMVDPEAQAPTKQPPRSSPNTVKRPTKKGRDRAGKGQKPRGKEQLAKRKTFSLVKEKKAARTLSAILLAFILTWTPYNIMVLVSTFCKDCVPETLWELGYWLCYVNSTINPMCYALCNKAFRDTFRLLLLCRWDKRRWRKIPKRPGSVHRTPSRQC
Procedure, shortened: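 CHRM1-CHO calcium-flux assay, antagonist mode. Cells were seeded 18 h, dye-loaded 1 h at 37 C and given compound for 5 min at RT, then acetylcholine was added at 50nM. FDSS fluorescence was read 3 min; 15 concentrations, three runs.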

[11] = molecular target: Muscarinic acetylcholine receptor M1 (Homo sapiens) (UniProt P11229); assay: Cholinergic receptor muscarinic 1 (CHRM1) small molecule agonists, cell-based qHTS assay (AID 1963589); further: nearly all actives have a fitted effect of over 35% in size
Procedure, shortened: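 Stable CHRM1-CHO cells (human receptor) were incubated 18 h, dye-loaded for 1 h at 37 C and exposed to test compounds for agonist activity, with calcium-dependent fluorescence followed kinetically.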

[12] = cAMP Responsive Elements (CRE) small molecule agonists, cell-based qHTS assay (AID 1963590)
Procedure, shortened: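 FRET-based beta-lactamase readout (LiveBLAzer B/G, 2 h RT) quantified CRE activation in HEK 293T CRE-bla cells after 3 h treatment with DMSO-dissolved compounds.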

[13] = cAMP Responsive Elements (CRE) small molecule antagonists, cell-based qHTS assay (AID 1963591; active means well fitted inhibition curve with a large enough effect in the signal ratio in the repeat runs, not every such curve was filed as active; the % refers to the signal ratio)
Procedure, shortened: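 qHTS in CRE-bla HEK 293T cells: compound in DMSO, then 0.25 uM NKH477 (final), 3 h at 37 °C/5% CO2; beta-lactamase FRET read-out after 2 h substrate incubation.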

[14] = molecular target: Beta-2 adrenergic receptor (Homo sapiens) (UniProt P07550); assay: Adrenergic beta2 receptor (ADRB2) small molecule antagonists, cell-based qHTS assay (AID 1963592); further: series mostly up to about 92 µM; nearly all actives have a fitted effect of over 50% in size
Beta-2 adrenergic receptor (Homo sapiens), sequence (P07550 whole entry, looked up): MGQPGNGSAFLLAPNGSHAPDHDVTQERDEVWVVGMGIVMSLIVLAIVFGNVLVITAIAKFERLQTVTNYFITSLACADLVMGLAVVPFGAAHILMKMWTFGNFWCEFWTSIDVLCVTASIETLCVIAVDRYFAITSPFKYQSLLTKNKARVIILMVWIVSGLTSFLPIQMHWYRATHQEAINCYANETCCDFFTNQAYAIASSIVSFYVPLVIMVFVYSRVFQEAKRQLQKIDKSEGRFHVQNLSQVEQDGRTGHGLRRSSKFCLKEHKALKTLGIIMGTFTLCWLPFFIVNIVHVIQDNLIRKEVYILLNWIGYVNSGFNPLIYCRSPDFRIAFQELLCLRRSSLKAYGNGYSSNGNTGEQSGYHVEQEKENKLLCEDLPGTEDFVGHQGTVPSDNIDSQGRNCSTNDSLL
Procedure, shortened: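 Cells (CHO, stable ADRB2 overexpression) incubated 18-20hr at 37C; compounds added from DMSO; agonist mix (1nM isoproterenol, 100uM IBMX, 25uM Ro-20-1724) added; 0.5hr RT; d2-cAMP and anti-cAMP-cryptate added; 1hr RT; 665/615 nm read.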

[15] = molecular target: Beta-2 adrenergic receptor (Homo sapiens) (UniProt P07550); assay: Adrenergic beta2 receptor (ADRB2) small molecule agonists, cell-based qHTS assay (AID 1963593);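 further: CHO cells stably overexpressing human ADRB2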
Procedure, shortened: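 CHO cells stably over-expressing ADRB2 were plated overnight at 37C, then dosed with compounds plus a stimulation mix containing 100uM IBMX and 25uM Ro-20-1724 for 0.5hr at room temperature. cAMP was measured by HTRF competition, 1hr.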

[16] = molecular target: D(2) dopamine receptor (Homo sapiens) (UniProt P14416); assay: Dopamine D2 receptor (DRD2) small molecule agonists, cell-based qHTS assay (AID 1963594); further: nearly all actives have a fitted effect of over 35% in size
D(2) dopamine receptor (Homo sapiens), sequence (P14416 whole entry, looked up): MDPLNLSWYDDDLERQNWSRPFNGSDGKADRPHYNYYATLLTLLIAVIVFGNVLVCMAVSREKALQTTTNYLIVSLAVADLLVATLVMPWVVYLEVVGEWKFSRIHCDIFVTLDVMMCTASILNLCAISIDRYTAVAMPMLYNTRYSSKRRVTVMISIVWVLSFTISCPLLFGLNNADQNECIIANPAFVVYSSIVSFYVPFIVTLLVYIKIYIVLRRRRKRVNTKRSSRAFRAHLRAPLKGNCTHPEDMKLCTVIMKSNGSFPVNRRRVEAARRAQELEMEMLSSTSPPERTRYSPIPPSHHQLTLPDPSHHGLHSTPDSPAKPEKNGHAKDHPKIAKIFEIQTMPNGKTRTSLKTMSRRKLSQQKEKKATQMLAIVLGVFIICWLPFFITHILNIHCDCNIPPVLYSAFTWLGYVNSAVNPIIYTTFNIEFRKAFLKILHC
Procedure, shortened: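 HEK293 cells stably expressing human DRD2, pre-treated with PDE inhibitor Ro20-1724 (0.1 mM final) and compound 10 min at room temperature, then stimulated with NKH477 (200nM […]) for 30 min. cAMP read by HTRF (665/620 nm).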

[17] = molecular target: D(2) dopamine receptor (Homo sapiens) (UniProt P14416); assay: Dopamine D2 receptor (DRD2) small molecule antagonists, cell-based qHTS assay (AID 1963595; active means well fitted inhibition curve with a large enough effect in the signal ratio in the repeat runs, with a control signal flat; the % refers to the signal ratio)
Procedure, shortened: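 HEK293 cells stably expressing DRD2 were preincubated with 0.1 mM Ro20-1724, then with compound for 10 min at room temperature. Cells were stimulated with 200 nM NKH477 plus 12 nM quinpirole for 30 min, and cAMP was read by HTRF.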

[18] = p53 small molecule agonists, cell-based qHTS assay: qHTS cell viability counter screen (AID 1963581); further: nearly all actives have a fitted effect of over 45% in size; further: potency means the concentration at half of the fitted maximal effect
Procedure, shortened: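 Compounds are pinned onto HCT-116 p53RE-bla cells and left 16 h at 37 C. Following the reporter FRET read, ATP is quantified by CellTiter-Glo luminescence after 30 min at room temperature.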

[19] = p53 small molecule agonists, cell-based qHTS assay (AID 1963582; active means well fitted activation curve with a large enough effect in the signal ratio in the repeat runs, not every such curve was filed as active; the % refers to the signal ratio; further: potency means the concentration at half of the fitted maximal effect)
Procedure, shortened: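 Agonist activity was scored from beta-lactamase FRET fluorescence in p53RE-bla cells treated 16 h at 37 C with compounds in DMSO, substrate incubation being 2 h at room temperature.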

[20] = p53 small molecule agonists, cell-based qHTS assay with human liver microsomes: qHTS cell viability counter screen (AID 1963579); further: nearly all actives have a fitted effect of over 45% in size
Procedure, shortened: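 p53RE-bla cells (4,000/well) were pre-incubated 5 h at 37 C, then given compounds in DMSO plus human liver microsomes (0.5 mg/mL final) and NADPH (0.5 mg/mL final) for 16 h at 37 C. Viability was read by CellTiter-Glo luminescence.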

Compound	Potency [1]	Potency [2]	Potency [3]	Potency [4]	Potency [5]	Potency [6]	Potency [7]	Potency [8]	Potency [9]	Potency [10]	Potency [11]	Potency [12]	Potency [13]	Potency [14]	Potency [15]	Potency [16]	Potency [17]	Potency [18]	Potency [19]	Potency [20]
O=C1O[C@H](CO)[C@@H](O)[C@H](O)[C@H]1O	inactive	inactive	inactive	inactive	inactive	inactive	inactive	inactive	inactive	inactive	inactive	inactive	inactive	inactive	inactive	inactive	inactive	–	–	–
CN(C)Cc1cc(CN(C)C)c(O)c(CN(C)C)c1	inactive	inactive	inactive	inactive	inactive	inactive	inactive	inactive	inactive	inactive	inactive	inactive	inactive	inactive	–	inactive	inactive	inactive	–	–
C=C(C)OC(C)=O	inactive	inactive	inactive	inactive	inactive	inactive	inactive	inactive	inactive	inactive	inactive	inactive	inactive	inactive	–	inactive	inactive	inactive	inactive	–
C=CC(=O)OCCOCCOCCOCCOC(=O)C=C	61.4 µM (active) and 48.1 µM (active)	24.5 µM (active) and 27.1 µM (active)	inactive	inactive	inactive	inactive	inactive	inactive	inactive	–	–	–	–	inactive	–	inactive	inactive	–	inactive	–
NNc1ccc(C(=O)O)cc1	inactive	22 µM (active) and 30.9 µM (active)	inactive	inactive	inactive	inactive	inactive	inactive	inactive	inactive	inactive	inactive	–	–	–	inactive	inactive	inactive	inactive	–
CCCCCCCCCC	inactive	inactive	inactive	inactive	inactive	inactive	inactive	–	inactive	inactive	–	inactive	inactive	inactive	inactive	inactive	inactive	inactive	–	–
C/C=C1/CC2C=CC1C2 (centres undefined)	inactive	inactive	inactive	inactive	inactive	inactive	inactive	inactive	inactive	inactive	inactive	inactive	inactive	inactive	inactive	inactive	inactive	inactive	inactive	–
O=C(OCc1ccccc1)c1ccc(O)cc1	inactive	68.6 µM (active) and 13.3 µM (active)	inactive	inactive	inactive	inactive	inactive	33.4 µM (active)	inactive	–	inactive	inactive	inactive	inactive	inactive	inactive	inactive	inactive	inactive	–
CC(=O)O[C@]1(C(C)=O)CC[C@H]2[C@@H]3C[C@H](C)C4=CC(=O)CC[C@]4(C)[C@H]3CC[C@@]21C	inactive	inactive	inactive	inactive	inactive	inactive	–	–	–	–	–	–	–	inactive	inactive	–	inactive	inactive	–	inactive
C[C@]12CC[C@@H]3c4ccc(O)cc4C[C@@H](CCCCCCCCCS(=O)CCCC(F)(F)C(F)(F)F)[C@H]3[C@@H]1CC[C@@H]2O (some centres undefined)	inactive and 4.73 µM (active)	inactive	inactive	inactive	inactive	inactive	inactive	inactive	inactive	inactive	inactive	inactive	inactive	inactive	–	inactive	inactive	inactive	inactive	–
CCCCCCCCCCCCc1ccccc1O	21.4 µM (active) and 24.3 µM (active)	inactive	inactive	inactive	inactive	inactive	inactive	inactive	inactive	inactive	inactive	–	–	inactive	–	inactive	inactive	14.3 µM (active) and 18.2 µM (active)	–	–
NCCN	inactive	inactive	inactive	inactive	inactive	inactive	inactive	inactive	–	inactive	–	inactive	inactive	inactive	inactive	inactive	inactive	inactive	inactive	–
C[C@]12CC[C@@H]3c4ccc(O)cc4CC[C@H]3[C@@H]1CC[C@@H]2O	inactive	inactive	inactive	inactive	inactive	inactive	–	–	–	–	–	inactive	inactive	inactive	–	inactive	inactive	–	inactive	inactive
C#C[C@]1(O)CC[C@H]2[C@@H]3CCc4cc(O)ccc4[C@H]3CC[C@@]21C	inactive	inactive	inactive	inactive	inactive	inactive	inactive	–	–	–	–	–	–	inactive	inactive	inactive	inactive	–	16.1 µM (active)	–
O=C(O)Cc1c[nH]c2ccccc12	inactive	inactive	inactive	inactive	inactive	inactive	inactive	inactive	inactive	inactive	inactive	inactive	inactive	inactive	inactive	inactive	inactive	inactive	inactive	–
